Screens: PubChem BioAssay, several laboratories
Compounds with a hit are over-represented: about 2.4% of the library has one in this group of screens.
Arbovirus inh – arbovirus infection inhibition; AID 1251; arbovirus infection cell-based antiviral screen; 200,000 compounds, 0.37% hits; inhibition, % at 10 µM; in the data active = inhibition above about 30%
EP2 mod – modulators of human EP2 prostaglandin E2 receptor | P43116 | EP2-expressing cells, cAMP HTRF FRET, PGE2 co-stimulation | induction, % at 25 µM | 260,000 compounds, 0.83% hits | AID 940;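 active = compounds whose cAMP rise, as percent of the full-agonist control response, exceeds 60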;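 also: rat C6 glioma line stably carrying human EP2 under a CMV promoter; the protocol text gives 20 µM as final concentration; 100% = response of wells given 1 µM PGE2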
p97 ATPase inh – human p97 ATPase inhibition. AID 1481. 220,000 compounds, 0.42% hits. P55072. recombinant p97 ATPase, Kinase-Glo ATP luminescence, 3 h. inhibition, % at 8 µM; in the data active = inhibition above about 15%;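 also: 0% = DMSO vehicle and 100% = wells lacking enzyme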
Hck Nef HTS – inhibitors of human Hck kinase activated by Nef; Recombinant Hck-YEEI plus Nef, Z-Lyte FRET kinase assay; inhibition, % at 20 µM; P08631; 220,000 compounds, 0.68% hits;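 active = Hck-Nef kinase inhibition above about 50%, limit read from the data; inactive = inhibition below that limit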;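 also: 0% = DMSO with Hck plus Nef and 100% = Hck alone without Nef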
Target sequence (P08631 whole entry, looked up): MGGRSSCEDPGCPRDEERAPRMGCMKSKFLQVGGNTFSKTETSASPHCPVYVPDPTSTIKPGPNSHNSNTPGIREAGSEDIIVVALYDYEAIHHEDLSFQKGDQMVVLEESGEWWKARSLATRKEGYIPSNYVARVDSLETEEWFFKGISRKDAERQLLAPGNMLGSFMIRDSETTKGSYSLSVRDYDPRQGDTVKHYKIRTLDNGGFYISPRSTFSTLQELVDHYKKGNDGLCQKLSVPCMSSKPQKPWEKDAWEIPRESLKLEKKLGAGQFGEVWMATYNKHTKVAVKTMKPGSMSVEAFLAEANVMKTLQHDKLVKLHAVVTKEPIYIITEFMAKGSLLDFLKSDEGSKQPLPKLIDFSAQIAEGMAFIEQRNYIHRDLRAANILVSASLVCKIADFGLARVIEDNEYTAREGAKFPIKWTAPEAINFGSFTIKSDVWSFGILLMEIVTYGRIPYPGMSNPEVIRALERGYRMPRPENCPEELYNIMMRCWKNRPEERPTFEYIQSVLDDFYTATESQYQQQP
PGE2 EP2 inh – blocks the human prostaglandin E2 receptor EP2. C6 glioma cells expressing human EP2, cAMP TR-FRET; cells stimulated with saturating PGE2. inhibition, % at 25 µM. 260,000 compounds, 0.52% hits. AID 1422;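 active = percent inhibition above 40 after rounding to a whole number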;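 also: rat C6 glioma host cells with rolipram phosphodiesterase inhibitor present; the protocol text gives 20 µM as final concentration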
EP2 confirm – human EP2 receptor cAMP induction, negative in counter-screens | shares compounds with EP2 mod | C6 glioma EP2 cells, cAMP HTRF induction; plus low (about EC15) PGE2 agonist | calls only at 20 µM (by protocol) | 1,300 compounds, 47% hits | AID 1080;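 active = cAMP induction above 50% in the main assay while under 30% in all four parallel counter assays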;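 also: rat C6 glioma cells stably expressing human EP2 receptor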
Active calls of the source: *; ! = a repeat was not active.

What do the screens show for `CCOc1cccc(=O)c2c(C)n(CC(=O)c3ccccc3)c(C)c12`?
Arbovirus inh: -0.1; EP2 mod: -53.1; p97 ATPase inh: 4.7; Hck Nef HTS: 14.3; PGE2 EP2 inh: 6.0

Results for O=C1C=C(c2ccccc2)C(O)(c2ccccc2)C1 (stereo unspecified) ?
Arbovirus inh: 7.0; EP2 mod: 29.9; p97 ATPase inh: 2.1; Hck Nef HTS: 1.7; PGE2 EP2 inh: 10.3

How did CCCNS(=O)(=O)c1ccc(OCC(=O)N2CCC(C)CC2)cc1 do in these assays?
EP2 mod: -43.3; PGE2 EP2 inh: 3.6

What do the screens show for `CCOC(=O)c1cc2c(=O)n3ccccc3nc2n(Cc2ccco2)c1=NC(=O)c1ccccc1OC`?
Arbovirus inh: -2.3; EP2 mod: -14.8; p97 ATPase inh: 5.0; Hck Nef HTS: 19.4; PGE2 EP2 inh: 31.7

What do the screens show for `CCOC(=O)c1c(NC(=O)CSc2ncnc3[nH]ncc23)sc2c1CCC(C)C2` (stereo unspecified)?
Arbovirus inh: -5.8; EP2 mod: 66.1*; p97 ATPase inh: 4.1; Hck Nef HTS: 25.8; PGE2 EP2 inh: 6.8; EP2 confirm: inactive

Results for Cc1ccccc1OCC(O)CN(Cc1ccccc1O)C1CCCCC1 (stereo unspecified) ?
Arbovirus inh: -26.4; EP2 mod: 28.8; p97 ATPase inh: -3.2; Hck Nef HTS: 2.7; PGE2 EP2 inh: 8.8

How did COc1ccccc1/C=C/C(=O)OCC(=O)Nc1ccccc1Sc1ccccc1 do in these assays?
Arbovirus inh: -0.2; EP2 mod: 71.5*; p97 ATPase inh: -3.4; Hck Nef HTS: 2.2; PGE2 EP2 inh: 8.1; EP2 confirm: active

Results for CCOc1c(Cl)cc(C2C3=C(CCCC3=O)N(C)C3=C2C(=O)CCC3)cc1Cl ?
EP2 mod: 36.5; PGE2 EP2 inh: 9.0

What do the screens show for `C[N+]1(Cc2ccccc2)Cc2ccccc2C1`?
EP2 mod: -42.2; PGE2 EP2 inh: 8.7

Results for Cc1ccc2c(c1)cc(C)c1nnc(SCC(=O)c3ccc(F)cc3)n12 ?
EP2 mod: -8.8; PGE2 EP2 inh: 15.4

Results for CC[C@H](Cn1ncc2ccccc2c1=O)NC(=O)Cc1ccccc1OC ?
EP2 mod: -43.1

Results for COc1ccc(CCn2c(SCC(=O)Nc3cc(C)on3)nc3ccccc3c2=O)cc1OC ?
Arbovirus inh: -11.4; EP2 mod: -8.1; p97 ATPase inh: 6.2; Hck Nef HTS: 7.9

Results for CCOC(=O)C(C)On1c(-c2ccc(Cl)cc2)nc2ccc([N+](=O)[O-])cc21 (stereo unspecified) ?
Arbovirus inh: -24.3; EP2 mod: 20.7; p97 ATPase inh: -0.2; Hck Nef HTS: 1.2; PGE2 EP2 inh: 4.9

How did OCCCNc1nc(-c2ccc(Br)cc2)nnc1-c1ccc(Cl)cc1 do in these assays?
Arbovirus inh: -5.4; EP2 mod: 95.1*; p97 ATPase inh: 3.7; Hck Nef HTS: 5.2; PGE2 EP2 inh: 9.3; EP2 confirm: active

How did c1ccc(CNc2ncnc3nc[nH]c23)nc1 do in these assays?
Arbovirus inh: 1.4; EP2 mod: 6.6; p97 ATPase inh: 2.9; Hck Nef HTS: 2.0; PGE2 EP2 inh: 8.4

What do the screens show for `CCOC(=O)CNC(=O)CSc1cc(C)nc2ccc(OC)cc12`?
Arbovirus inh: 0.8; EP2 mod: -46.2; p97 ATPase inh: 2.3; Hck Nef HTS: 15.3; PGE2 EP2 inh: 13.1

What do the screens show for `Cc1cc(NC(=O)C2=C(O)c3ccccc3S(=O)(=O)N2C)no1`?
Arbovirus inh: 0.1; EP2 mod: 69.2*!; p97 ATPase inh: 9.7; Hck Nef HTS: -13.5; PGE2 EP2 inh: 10.1; EP2 confirm: inactive

How did CSc1nc2nccc(-c3ccc(-c4ccccc4)cc3)n2n1 do in these assays?
Arbovirus inh: -23.9; EP2 mod: 70.1*; p97 ATPase inh: 0.4; Hck Nef HTS: 1.2; PGE2 EP2 inh: 10.0; EP2 confirm: inactive

What do the screens show for `O=C(Nc1cccc(O)c1)/C(=C\c1ccncc1)NC(=O)c1ccccc1`?
EP2 mod: 12.3; PGE2 EP2 inh: 15.0

What do the screens show for `CCOC(=O)C(CCCOc1cccc(OC)c1)C(=O)OCC`?
Arbovirus inh: -1.7; EP2 mod: 13.2; p97 ATPase inh: -4.8; Hck Nef HTS: -1.0; PGE2 EP2 inh: 4.8

Results for COc1cccc(NC2SC(=O)N(c3cccc(C)c3)C2=O)c1 (stereo unspecified) ?
EP2 mod: -4.9; PGE2 EP2 inh: 7.4

What do the screens show for `O=C(CSc1nc2ccccc2o1)Nc1ccccc1N1CCCCCC1`?
Arbovirus inh: -4.8; EP2 mod: 70.8*; p97 ATPase inh: -1.1; Hck Nef HTS: 0.7; PGE2 EP2 inh: -0.4; EP2 confirm: active

What do the screens show for `O=C(c1ccc(Br)o1)N(Cc1ccccc1)Cc1ccccc1`?
Arbovirus inh: 1.0; EP2 mod: 54.3; p97 ATPase inh: -6.6; Hck Nef HTS: -4.1; EP2 confirm: active

What do the screens show for `COC(=O)CSc1nc(Cc2ccccc2)nc2ccccc12`?
Arbovirus inh: 6.3; EP2 mod: 66.8*; p97 ATPase inh: 1.6; Hck Nef HTS: 19.3; PGE2 EP2 inh: 13.2; EP2 confirm: active

Results for CN(C)c1nc(N2CCOCC2)nc(N(c2ccccc2)c2ccccc2)n1 ?
Arbovirus inh: 6.2; EP2 mod: 65.9*; p97 ATPase inh: 0.3; Hck Nef HTS: -0.8; PGE2 EP2 inh: 9.1; EP2 confirm: inactive

What do the screens show for `CCOc1ccc(N(Cc2ccc(OC)c(OC)c2)C(=O)c2ccco2)cc1`?
Arbovirus inh: -8.1; EP2 mod: 0.2; p97 ATPase inh: -2.4; Hck Nef HTS: 9.3; PGE2 EP2 inh: 5.6

What do the screens show for `CCOC(=O)c1sc(NC(=O)CCN2CC(C)OC(C)C2)c(C(=O)OCC)c1C` (stereo unspecified)?
Arbovirus inh: -0.6; EP2 mod: 50.3; p97 ATPase inh: 0.8; Hck Nef HTS: 2.1; EP2 confirm: inactive

How did CC(=O)n1cc([C@@H]2C=C(C(=O)NCc3ccccc3)O[C@H](OCc3ccc(CO)cc3)C2)c2ccccc21 do in these assays?
EP2 mod: -7.5; Hck Nef HTS: 21.4; PGE2 EP2 inh: 12.0

How did O=C(/C(=C/O)N=Nc1ccccc1)c1cccs1 do in these assays?
Arbovirus inh: 3.0; EP2 mod: 81.1*; p97 ATPase inh: 3.8; Hck Nef HTS: 42.0; PGE2 EP2 inh: 3.8; EP2 confirm: active

Results for O=S(=O)(c1ccc(F)cc1)c1snnc1-c1ccccc1 ?
Arbovirus inh: -9.3; EP2 mod: 68.7*; p97 ATPase inh: 3.8; Hck Nef HTS: -1.7; PGE2 EP2 inh: -1.0; EP2 confirm: active

How did CC12CCCC(O)(C1)C1CC(C)(C)C1CC2 (stereo unspecified) do in these assays?
EP2 mod: 50.7; PGE2 EP2 inh: 9.5; EP2 confirm: inactive

How did O=c1[nH]c(N/N=C/c2ccccc2)nc2ccccc12 do in these assays?
Arbovirus inh: -9.3; EP2 mod: 68.6*; p97 ATPase inh: 4.0; Hck Nef HTS: 5.9; PGE2 EP2 inh: 6.5; EP2 confirm: active

What do the screens show for `COc1ccc(NCc2nnc(SCC(=O)Nc3c(C)cccc3C)n2C)cc1`?
EP2 mod: -22.1; PGE2 EP2 inh: 10.6

Results for Cc1ccc2cc(CN(Cc3ccc(F)cc3)Cc3nnnn3C3CCCC3)c(=O)[nH]c2c1 ?
Arbovirus inh: -28.0; EP2 mod: 57.5; p97 ATPase inh: 1.0; Hck Nef HTS: 1.5; PGE2 EP2 inh: 3.5
